The target in test [1] is RAC-alpha serine/threonine-protein kinase (Homo sapiens) (UniProt P31749). Conditions: at 0.1 µM.
For test [2] the target is unchanged. Conditions: at 1 µM.
Test [3] has as its target RAC-beta serine/threonine-protein kinase (Homo sapiens) (UniProt P31751). Conditions: at 0.1 µM.
The target is the same in test [4]. Conditions: at 1 µM.
The target of test [5] is RAC-gamma serine/threonine-protein kinase (Homo sapiens) (UniProt Q9Y243). The note with it: at 0.1 µM.
For test [6] the target is unchanged. The note with it: at 1 µM.
For test [7], the target named is G protein-coupled receptor kinase 6 (Homo sapiens) (UniProt P43250). The note with it: at 0.1 µM.
Sequence of G protein-coupled receptor kinase 6 (Homo sapiens) (P43250 whole entry, looked up): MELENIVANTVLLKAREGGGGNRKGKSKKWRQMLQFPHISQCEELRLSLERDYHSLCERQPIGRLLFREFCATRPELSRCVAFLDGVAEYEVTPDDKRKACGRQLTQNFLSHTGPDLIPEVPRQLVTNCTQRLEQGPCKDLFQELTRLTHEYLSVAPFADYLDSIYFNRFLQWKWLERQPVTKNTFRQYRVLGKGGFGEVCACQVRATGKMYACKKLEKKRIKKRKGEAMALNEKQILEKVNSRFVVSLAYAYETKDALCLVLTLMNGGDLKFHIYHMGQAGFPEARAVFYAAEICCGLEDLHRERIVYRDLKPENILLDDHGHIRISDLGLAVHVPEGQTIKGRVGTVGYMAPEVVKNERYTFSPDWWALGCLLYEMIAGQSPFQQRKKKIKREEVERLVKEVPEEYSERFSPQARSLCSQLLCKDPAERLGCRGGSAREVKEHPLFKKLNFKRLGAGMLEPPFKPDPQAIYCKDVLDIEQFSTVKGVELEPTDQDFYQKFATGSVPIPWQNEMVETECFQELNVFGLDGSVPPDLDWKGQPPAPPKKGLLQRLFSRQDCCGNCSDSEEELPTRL
The target is the same in test [8]. Conditions: at 1 µM.
Test [9] concerns the target T1, Rhodopsin kinase GRK7 (Homo sapiens) (UniProt Q8WTQ7).
T1 sequence (whole entry): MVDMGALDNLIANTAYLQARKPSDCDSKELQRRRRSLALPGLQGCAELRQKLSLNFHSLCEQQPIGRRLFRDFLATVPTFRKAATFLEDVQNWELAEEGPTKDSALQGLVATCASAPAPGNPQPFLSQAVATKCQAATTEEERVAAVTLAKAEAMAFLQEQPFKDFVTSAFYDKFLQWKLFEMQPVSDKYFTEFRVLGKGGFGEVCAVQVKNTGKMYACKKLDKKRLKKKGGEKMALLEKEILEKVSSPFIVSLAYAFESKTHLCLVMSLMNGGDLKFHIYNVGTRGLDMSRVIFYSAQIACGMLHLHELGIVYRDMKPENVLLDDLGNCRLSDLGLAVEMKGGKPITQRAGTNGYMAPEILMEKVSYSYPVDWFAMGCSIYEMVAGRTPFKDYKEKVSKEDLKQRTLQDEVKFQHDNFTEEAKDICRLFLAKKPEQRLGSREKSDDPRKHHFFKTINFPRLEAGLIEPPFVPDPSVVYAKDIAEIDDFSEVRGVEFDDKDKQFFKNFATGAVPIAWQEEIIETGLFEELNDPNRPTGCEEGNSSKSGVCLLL
The note with it: at 0.1 µM.

In test [10] the target is T1, Rhodopsin kinase GRK7 (Homo sapiens). Conditions: at 1 µM.
In test [11] the target is Serine/threonine-protein kinase MRCK alpha (Homo sapiens) (UniProt Q5VT25). Conditions: at 0.1 µM.
Sequence of Serine/threonine-protein kinase MRCK alpha (Homo sapiens) (Q5VT25 whole entry): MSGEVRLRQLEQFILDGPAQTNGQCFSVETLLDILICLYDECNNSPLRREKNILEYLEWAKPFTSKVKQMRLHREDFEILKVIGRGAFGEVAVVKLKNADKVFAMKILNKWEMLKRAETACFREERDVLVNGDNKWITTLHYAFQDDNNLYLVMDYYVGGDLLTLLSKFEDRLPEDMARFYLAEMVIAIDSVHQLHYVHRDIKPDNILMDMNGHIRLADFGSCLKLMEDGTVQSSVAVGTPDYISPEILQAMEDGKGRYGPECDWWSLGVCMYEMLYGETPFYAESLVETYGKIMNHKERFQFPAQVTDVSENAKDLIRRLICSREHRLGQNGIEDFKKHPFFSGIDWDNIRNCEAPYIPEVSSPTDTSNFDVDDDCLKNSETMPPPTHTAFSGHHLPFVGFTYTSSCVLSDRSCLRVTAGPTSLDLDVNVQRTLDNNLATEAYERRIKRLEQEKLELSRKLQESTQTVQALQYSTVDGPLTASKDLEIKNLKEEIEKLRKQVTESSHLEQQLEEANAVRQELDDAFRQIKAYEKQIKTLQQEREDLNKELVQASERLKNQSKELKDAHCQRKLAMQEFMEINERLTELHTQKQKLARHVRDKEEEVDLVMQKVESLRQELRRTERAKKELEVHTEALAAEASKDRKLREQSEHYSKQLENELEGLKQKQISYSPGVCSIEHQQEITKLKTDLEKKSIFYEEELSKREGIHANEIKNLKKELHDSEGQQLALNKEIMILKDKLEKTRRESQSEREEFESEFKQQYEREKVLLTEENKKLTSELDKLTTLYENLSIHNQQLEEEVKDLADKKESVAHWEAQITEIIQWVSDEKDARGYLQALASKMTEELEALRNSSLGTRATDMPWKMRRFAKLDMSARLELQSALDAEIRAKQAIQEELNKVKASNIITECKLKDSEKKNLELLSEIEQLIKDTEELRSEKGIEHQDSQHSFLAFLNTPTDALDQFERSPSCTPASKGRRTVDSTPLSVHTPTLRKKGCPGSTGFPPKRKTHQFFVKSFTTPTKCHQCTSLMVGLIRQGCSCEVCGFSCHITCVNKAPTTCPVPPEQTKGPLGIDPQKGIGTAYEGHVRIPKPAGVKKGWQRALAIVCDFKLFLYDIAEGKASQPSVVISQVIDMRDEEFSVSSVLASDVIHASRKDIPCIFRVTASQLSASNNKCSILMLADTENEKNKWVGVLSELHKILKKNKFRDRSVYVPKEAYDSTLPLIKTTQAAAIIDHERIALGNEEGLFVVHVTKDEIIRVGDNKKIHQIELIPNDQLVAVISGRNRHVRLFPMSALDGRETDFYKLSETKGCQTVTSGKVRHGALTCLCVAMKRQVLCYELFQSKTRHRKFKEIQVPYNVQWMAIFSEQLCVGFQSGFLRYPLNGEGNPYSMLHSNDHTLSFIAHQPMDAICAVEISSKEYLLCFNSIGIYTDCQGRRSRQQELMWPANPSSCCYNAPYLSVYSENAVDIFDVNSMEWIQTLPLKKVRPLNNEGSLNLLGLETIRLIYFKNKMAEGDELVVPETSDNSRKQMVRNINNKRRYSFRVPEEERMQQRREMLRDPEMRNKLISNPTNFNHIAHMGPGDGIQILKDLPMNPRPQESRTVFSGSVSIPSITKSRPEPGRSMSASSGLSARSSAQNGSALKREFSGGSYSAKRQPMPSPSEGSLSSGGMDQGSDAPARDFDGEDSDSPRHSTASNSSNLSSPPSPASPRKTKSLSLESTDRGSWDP
Test [12] has the same target. The note with it: at 1 µM.
The target in test [13] is Serine/threonine-protein kinase MRCK beta (Homo sapiens) (UniProt Q9Y5S2). Conditions: at 0.1 µM.
Sequence of Serine/threonine-protein kinase MRCK beta (Homo sapiens) (Q9Y5S2 whole entry): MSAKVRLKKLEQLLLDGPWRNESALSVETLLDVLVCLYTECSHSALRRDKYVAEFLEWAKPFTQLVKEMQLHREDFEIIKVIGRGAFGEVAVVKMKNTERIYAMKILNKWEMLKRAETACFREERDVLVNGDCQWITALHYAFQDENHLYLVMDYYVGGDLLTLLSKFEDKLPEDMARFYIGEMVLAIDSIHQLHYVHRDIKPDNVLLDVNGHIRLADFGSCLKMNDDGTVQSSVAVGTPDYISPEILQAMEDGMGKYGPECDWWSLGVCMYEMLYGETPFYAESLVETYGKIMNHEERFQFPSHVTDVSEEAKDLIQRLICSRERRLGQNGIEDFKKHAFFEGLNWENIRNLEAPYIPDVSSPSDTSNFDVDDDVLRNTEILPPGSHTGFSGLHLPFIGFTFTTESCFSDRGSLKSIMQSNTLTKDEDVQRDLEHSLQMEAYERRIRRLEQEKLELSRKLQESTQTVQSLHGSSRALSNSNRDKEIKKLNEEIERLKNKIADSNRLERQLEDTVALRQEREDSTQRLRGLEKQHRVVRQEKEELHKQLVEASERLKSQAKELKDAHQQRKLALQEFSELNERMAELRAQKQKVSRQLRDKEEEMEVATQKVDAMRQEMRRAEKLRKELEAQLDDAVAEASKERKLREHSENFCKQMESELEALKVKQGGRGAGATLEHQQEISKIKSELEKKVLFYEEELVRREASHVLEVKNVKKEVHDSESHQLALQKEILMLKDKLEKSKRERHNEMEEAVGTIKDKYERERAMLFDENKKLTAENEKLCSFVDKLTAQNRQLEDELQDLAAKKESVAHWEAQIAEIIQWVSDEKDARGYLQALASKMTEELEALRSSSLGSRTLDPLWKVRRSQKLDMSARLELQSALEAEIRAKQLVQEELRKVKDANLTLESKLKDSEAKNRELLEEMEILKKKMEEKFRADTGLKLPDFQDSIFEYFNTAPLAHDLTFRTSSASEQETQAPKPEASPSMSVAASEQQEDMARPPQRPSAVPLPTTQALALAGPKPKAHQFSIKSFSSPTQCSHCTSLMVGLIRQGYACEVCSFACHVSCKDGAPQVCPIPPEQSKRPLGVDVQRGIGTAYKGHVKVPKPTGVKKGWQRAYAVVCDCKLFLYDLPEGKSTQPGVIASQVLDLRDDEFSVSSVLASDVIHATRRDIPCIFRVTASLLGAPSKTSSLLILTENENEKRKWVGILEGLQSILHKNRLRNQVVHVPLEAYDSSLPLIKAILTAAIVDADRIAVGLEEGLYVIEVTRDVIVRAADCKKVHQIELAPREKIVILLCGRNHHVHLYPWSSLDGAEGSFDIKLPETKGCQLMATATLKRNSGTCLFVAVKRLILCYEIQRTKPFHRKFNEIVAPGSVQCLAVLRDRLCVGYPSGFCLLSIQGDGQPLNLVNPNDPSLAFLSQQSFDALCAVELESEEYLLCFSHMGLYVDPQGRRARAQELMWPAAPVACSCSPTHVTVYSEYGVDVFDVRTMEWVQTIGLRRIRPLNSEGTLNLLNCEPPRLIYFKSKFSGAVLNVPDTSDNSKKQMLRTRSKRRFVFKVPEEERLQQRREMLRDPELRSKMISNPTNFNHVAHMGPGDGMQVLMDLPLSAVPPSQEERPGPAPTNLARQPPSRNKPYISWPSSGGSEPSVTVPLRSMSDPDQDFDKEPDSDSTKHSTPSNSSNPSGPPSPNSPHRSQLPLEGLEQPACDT
Test [14] shares this target. Conditions: at 1 µM.
For test [15], the target named is Ribosomal protein S6 kinase alpha-5 (Homo sapiens) (UniProt O75582). Conditions: at 0.1 µM.
Test [16] shares this target. The note with it: at 1 µM.
In test [17] the target is Ribosomal protein S6 kinase alpha-4 (Homo sapiens) (UniProt O75676). Conditions: at 0.1 µM.
Test [18] has the same target. Conditions: at 1 µM.
Test [19] concerns the target Ribosomal protein S6 kinase beta-1 (Homo sapiens) (UniProt P23443). Conditions: at 0.1 µM.
The target is the same in test [20]. The note with it: at 1 µM.

Drawing on ChEMBL document CHEMBL1961873, “Compounds: GSK PKIS; Assays: Nanosyn kinase panel” (2012), this text covers inhibition for seven molecules.

Each structure is given as a SMILES string.

Sequence of Ribosomal protein S6 kinase beta-1 (Homo sapiens) (P23443 whole entry, looked up): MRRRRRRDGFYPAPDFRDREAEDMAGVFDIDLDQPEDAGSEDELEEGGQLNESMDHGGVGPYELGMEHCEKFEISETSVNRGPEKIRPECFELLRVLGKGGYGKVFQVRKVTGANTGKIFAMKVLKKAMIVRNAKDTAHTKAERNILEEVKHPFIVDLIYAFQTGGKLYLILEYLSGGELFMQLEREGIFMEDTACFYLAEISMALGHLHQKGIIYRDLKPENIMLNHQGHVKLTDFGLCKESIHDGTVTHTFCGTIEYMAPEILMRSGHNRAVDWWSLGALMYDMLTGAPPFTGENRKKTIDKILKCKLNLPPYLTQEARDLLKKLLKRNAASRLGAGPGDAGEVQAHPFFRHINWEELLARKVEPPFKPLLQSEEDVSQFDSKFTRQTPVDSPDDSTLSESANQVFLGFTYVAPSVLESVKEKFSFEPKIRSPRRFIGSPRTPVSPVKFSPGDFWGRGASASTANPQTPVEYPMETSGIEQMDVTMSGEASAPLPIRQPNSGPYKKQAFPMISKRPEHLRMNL
Sequence of RAC-alpha serine/threonine-protein kinase (Homo sapiens) (P31749 whole entry): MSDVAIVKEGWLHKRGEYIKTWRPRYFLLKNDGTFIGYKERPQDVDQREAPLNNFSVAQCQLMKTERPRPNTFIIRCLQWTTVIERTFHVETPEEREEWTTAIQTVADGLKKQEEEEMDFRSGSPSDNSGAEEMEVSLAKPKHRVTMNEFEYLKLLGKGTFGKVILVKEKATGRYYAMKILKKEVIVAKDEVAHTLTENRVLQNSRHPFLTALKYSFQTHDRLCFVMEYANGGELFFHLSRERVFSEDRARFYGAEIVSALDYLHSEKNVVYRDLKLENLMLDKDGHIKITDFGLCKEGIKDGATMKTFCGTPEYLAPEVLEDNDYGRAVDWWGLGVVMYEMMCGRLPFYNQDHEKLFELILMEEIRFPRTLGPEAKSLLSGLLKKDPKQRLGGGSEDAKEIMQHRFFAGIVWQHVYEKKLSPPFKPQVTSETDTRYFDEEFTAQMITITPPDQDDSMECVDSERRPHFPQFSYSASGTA

Broadly, the inhibition is the relative decrease from the control value, in per cent. Turning to `CS(=O)(=O)Nc1ccc(-c2ccc3c(NC(=O)C4CC4)n[nH]c3c2)cc1`, the inhibition in test [1] came out at 1.74%; in [2] it was 2.3%; in test [3] it was 1.58%; in test [4], 4.27%; in [5], 3.61%; in test [6], 0.93%. Besides, the inhibition is 2.24% in test [7]; 1.55% in test [8]; 5.28% in test [9]; 2.36% in [10]; -0.45% in test [11]; -1.86% in test [12]. Moreover, the inhibition in [13] was -0.12%; in test [14] it was 1.45%; in test [15], 3.35%; in test [16], 5.67%; in test [17], -1%; in test [18] it was 3.37%. Also, the values for the inhibition in test [19] and in test [20] were 2.17% and 2.83%, respectively.
`NS(=O)(=O)c1cccc(N/C=C2\C(=O)Nc3ccccc32)c1`: the inhibition in [1] is 0.57%; in [2], 0.97%; in test [3], 1.32%; in [4], 1.98%; in [5] it was 1.37%; in test [6], 0.33%. In addition, the inhibition in test [7] was 3.98%; in [8], 11.5%; in test [9], 2.36%; in [10] it was 9.13%; in test [11] it was 0.02%; in test [12], 0.03%. In addition, the inhibition in test [13] turned out to be 0.57%; in [14] it was 2.14%; in test [15], 10.2%; in [16], 14.8%; in [17], 2.95%; in test [18], 18.6%. The inhibition in test [19] was determined as 2.13%; in test [20] it was 8%.
On to `COC(=O)Nc1nc2cc(Oc3ccc(NC(=O)Nc4ccccc4)cc3)ccc2[nH]1`, for which the inhibition came to 0.35% in test [1]; 0.28% in test [2]; 1.44% in [3]; 1.16% in test [4]; 2.24% in [5]; 0.78% in test [6]. The inhibition in test [7] is 3.76%; in [8], 10.8%; in test [9] it was 4.75%; in test [10], 15.2%; in test [11], 1.11%; in [12], 3.26%. Moreover, the inhibition in test [13] is -0.1%; in test [14], 0.05%; in test [15], 2.4%; in test [16] it was 2.36%; in test [17], 2.62%; in test [18], 3.88%. Besides, the inhibition in [19] was determined as 2.09%; in test [20], 3.12%.
Consider `CNC(=O)c1cncc(/C=C/c2ccccc2C)c1`, for which the inhibition in [1] amounted to 0.63%; in test [2], 1.08%; in [3], 2.41%; in test [4] it was 2.34%; in test [5], 1.3%; in [6] it was 1.52%. The inhibition in test [7] is 3.92%; in test [8], 8.41%; in test [9], 3.15%; in [10], 0.44%; in test [11], -0.01%; in [12] it was 2.94%. Further, the inhibition was -0.34% in test [13]; 0.83% in [14]; 3.42% in test [15]; 6.01% in test [16]; 2.58% in test [17]; 4.27% in [18]. The inhibition in test [19] is -0.48%; in test [20] it was 1.97%.
Take `Cc1ccc(-c2cc3c(NC(=O)C4CC4)ncnc3o2)cc1`: the inhibition was found to be 0.96% in test [1]; 1.39% in test [2]; 1.6% in test [3]; 1.7% in [4]; 3.51% in test [5]; 2.62% in test [6]. The inhibition in [7] was 3.77%; in test [8], -1.16%; in [9], 4%; in [10], 1.88%; in [11] it was -0.24%; in [12] it was 0.37%. Also, the inhibition in test [13] amounted to 1.15%; in test [14] it was 1.58%; in [15] it was 3.67%; in test [16] it was 3.15%; in test [17] it was 2.15%; in test [18] it was 4.27%. Further, the inhibition came out at 2.29% in test [19] and 1.52% in test [20].
Consider `CC(C)c1ccc(-c2cc(-c3c[nH]nc3-c3ccccn3)ccn2)cc1`, for which the inhibition is 0.13% in test [1]; 0.07% in test [2]; -0.03% in [3]; 0.06% in [4]; 1.01% in test [5]; 0.29% in [6]. For the same molecule, the inhibition in test [7] is -1.41%; in test [8], -0.19%; in [9] it was 2.99%; in [10], 1.48%; in [11] it was -0.14%; in test [12] it was -0.28%. Also, the inhibition was -0.59% in test [13]; 2.06% in test [14]; 1.59% in test [15]; 1.63% in test [16]; 1.53% in test [17]; 2.87% in [18]. The figures for the inhibition in test [19] and in test [20] were 0.17% and -0.41%, respectively.
Turning to `O=C1Nc2ccccc2/C1=C1\CCc2cc(O)ccc21`, the inhibition stood at 1.29% in test [1]; 1.37% in test [2]; 1.86% in [3]; 4.03% in test [4]; 3.35% in [5]; 1.29% in [6]. Further, the inhibition in test [7] turned out to be 2.32%; in test [8], 15%; in test [9], 3.45%; in test [10] it was 11.4%; in [11], 0.14%; in test [12], 0.38%. In addition, the inhibition in test [13] was found to be 1.68%; in [14], 1.65%; in test [15], 1.96%; in test [16], 10.1%; in test [17] it was 16.3%; in [18], 56.7%. For the same molecule, the values for the inhibition in test [19] and in [20] were 2.81% and 11.6%, respectively.
